# Test results published in PubChem BioAssay (Tox21).
# Results filed as inconclusive are left out. Entries that show only a call come without a potency. Unmarked numbers belong to inactive results. Active and inactive are the calls of the source. The call rests on the fitted dose curve; in most records, active means well fitted activation curve with a large enough effect in the repeat runs; inconclusive means weak or mixed curves; inactive means flat fitted curve, though single readings scatter.
# Experiment: A CellTox Green Cytotoxicity Assay to monitor cytotoxicity in HepG2 cells - 32 hour (AID 1224883); further: nearly all actives have a fitted effect of over 50% in size
# Settings: CellTox Green fluorescence; series mostly up to 76.8 µM
# Source text: National Center for Advancing Translational Sciences [NCATS]
# NIH Chemical Genomics Center [NCGC]
# U.S. Environmental Protection Agency [EPA]
# National Institutes of Environmental Health Sciences [NIEHS]
# National Toxicology Program [NTP]
# Cell-based models are critical for drug discovery. Determining the natural cytotoxic effects resulting from test compounds is an essential research activity. A CellTox Green Cytotoxicity Assay to monitor cytotoxicity in real time of continues cell culture during 40 hours of the compound treatment was used to screen Tox21 10K library compounds in HepG2 cells. CellTox Green Cytotoxicity Assay is a nonlytic, homogeneous, biofluorescent method to measure cytotoxicity in cell culture after experimental manipulation. The assay system uses a proprietary asymmetric cyanine dye that is excluded from viable cells but preferentially stains the dead cell's DNA. […] Viable cells produce no appreciable increases in fluorescence. Therefore, the fluorescence signal produced by the binding interaction with dead cell DNA is proportional to cytotoxicity.
# The mixture of HepG2 cell suspension and reagents were dispensed at 600cells/6 ul/well in 1536-well tissue culture treated black solid bottom plates using a Multidrop dispenser. After the assay plates were incubated at a 37 C/5% CO2 incubator for 5 hours, 23 nL of compounds dissolved in DMSO, positive and negative controls was transferred to the assay plate by a pintool work station. The plates were incubated at 37 C for 40 hours. The fluorescence intensity were measured at 0h, 8h, 16h, 24h, 32h and 40h time points using ViewLux plate reader during compound treatment.
# Potency means the concentration at half of the fitted maximal effect.
SMILES,cytotoxicity increase,Potency
CC1=CC[C@@H]2C[C@H]1C2(C)C,-9% [at 15.8 µM],–
CCCCC(CC)COS(=O)(=O)O (stereo not given),–,inactive
O=c1[nH][nH]c(=O)c2cc([N+](=O)[O-])ccc12,–,inactive
O=S(=O)(Cl)c1c(Cl)cccc1Cl,–,inactive
CCCCCCCCCCCCCCN(C)C,-7.28% [at 15.8 µM],–
C=CC(=O)O,–,inactive
CC(C)c1ccc(C#N)cc1,–,inactive
CCN(CC)CCOC(=O)C(c1ccccc1)c1ccccc1,–,inactive
CCCCCCCCCCCSCC(=O)O,–,inactive
CCNc1nc(N)nc(Cl)n1,–,inactive
CC(=O)N[C@@H](Cc1ccc(O)cc1)C(=O)O,–,inactive
O=C(O)CN1C(=O)c2cccc3cccc(c23)C1=O,–,inactive
CCN(Cc1cccc(S(=O)(=O)O)c1)c1ccc(C(=C2C=CC(=[N+](CC)Cc3cccc(S(=O)(=O)O)c3)C=C2)c2ccc(O)cc2S(=O)(=O)[O-])cc1,–,inactive
CCOC(=O)Oc1ccc(CCNC(=O)[C@H](CCSC)NC(C)=O)cc1OC(=O)OCC,–,inactive
CC(=O)OCC(C)C,–,inactive
NC(=O)c1ccccc1[N+](=O)[O-],–,inactive
C=C(C)C(=O)OCCC(F)(F)C(F)(F)C(F)(F)C(F)(F)C(F)(F)C(F)(F)F,–,inactive
CN1C(CSCC(F)(F)F)Nc2cc(Cl)c(S(N)(=O)=O)cc2S1(=O)=O (stereo not given),–,inactive
O=C(NS(=O)(=O)/C=C/c1ccccc1)c1ccc(F)cc1Cl,–,54.9 µM (active)
O=S(=O)(O)CO,–,inactive

SMILES,cytotoxicity increase,Potency
COc1cc(OC)c2ccc(=O)oc2c1,–,inactive
O=C(C(=O)c1ccco1)c1ccco1,–,inactive
CCCCCCCCCCCC(=O)OCC(O)CO (stereo not given),–,inactive
CCCCCCCCCCCCCCCC(=O)OCC,–,inactive
COC1CCC=CO1 (stereo not given),–,inactive
CCCCOC(=O)CCCCC(=O)OCCCC,–,inactive
O=C(/C=C/c1ccc([N+](=O)[O-])cc1)c1ccccc1,–,21.9 µM (active)
CC12CC3CC(C)(C1)CC(N)(C3)C2,–,inactive
COc1ccc(C)cc1,–,inactive
CCOC(=O)C(C)O (stereo not given),–,inactive
CCC(CO)(CO)CO,–,inactive
CCN(CC)c1ccc(C(=C2C=CC(=[N+](CC)CC)C=C2)c2ccc(S(=O)(=O)O)cc2S(=O)(=O)[O-])cc1,–,inactive
O=C1OC[C@H](Cc2cccc(O)c2)[C@H]1Cc1cccc(O)c1,–,inactive
O=C1NC(=O)c2cccc3cccc1c23,–,inactive
Cc1c(C2(c3cc(Br)c(O)c(Br)c3C)OS(=O)(=O)c3ccccc32)cc(Br)c(O)c1Br,–,inactive
O=C(O)CCC(=O)OC[C@@H](NC(=O)C(Cl)Cl)[C@H](O)c1ccc([N+](=O)[O-])cc1,–,12 µM (active)
COc1ccc(C(=O)NCc2ccc(OCCN(C)C)cc2)cc1OC,–,inactive
CCCCCc1ccco1,–,inactive
CCCCCCCC/C=C\CCCCCCCC(=O)OCCO,–,inactive
CCCCCCCC/C=C/C(=O)O,–,inactive
